Vif-APOBEC3F blk: blocks the Vif interaction with APOBEC3F | HeLa A3F-eYFP + Vif (tagged APOBEC3F with the HIV-1 protein that degrades it), YFP fluorescence increase | Potency, µM (highest dose often 46.1 µM) | hit rate 0.2% among 390,000 | AID 602313; note: nearly all actives have a fitted effect of over 65% in size
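HeLa cells stably expressing A3F-eYFP plus Vif, plated and incubated overnight at 37 deg C, then exposed to compounds overnight at 37 deg C. Blocked degradation read as raised yellow fluorescence (Ex 488/Em 500-530).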
PINK1 modulator: modulators of PINK1 expression. PINK1 immunofluorescence, high-content cytometry, 24 h. Potency, µM (doses to about 76.6 µM), actives largely listed as activators. AID 624263. hit rate 0.2% among 410,000; active = well fitted activation curve with a large enough effect; inconclusive = small, poorly fitted or top-dose-only effect; cell line not stated here; note: nearly all actives have a fitted effect of over 65% in size
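Measures PINK1 amount and localization on or inside mitochondria by immunofluorescence. Stable cells get compounds at 5 concentrations for 24 hours before fixation and staining; CCCP controls included.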
Glioma ERSR ind: ER stress response induction in glioma | U87-MG GRP78 promoter luciferase reporter, 16 h | Potency, µM, usual class: activators | hit rate 0.02% among 420,000; note: series mostly up to about 76 µM; nearly all actives have a fitted effect of over 35% in size
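Stably transfected U87-MG glioma cells carrying a GRP78-based luciferase sensor; 16 h compound incubation. Luminescence end-point read 10 min after Bright-Glo addition at room temperature.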
Vif-A3G inh: Vif-A3G binding inhibition | Q9HC16 | HeLa A3G-eYFP + Vif (tagged APOBEC3G with the HIV-1 protein that degrades it), YFP fluorescence, overnight | Potency, µM (series often up to 46.1 µM), most hits filed as inhibitors | hit rate 0.076% among 410,000 | AID 602310; note: nearly all actives have a fitted effect of over 60% in size
Target sequence (Q9HC16 whole entry, looked up): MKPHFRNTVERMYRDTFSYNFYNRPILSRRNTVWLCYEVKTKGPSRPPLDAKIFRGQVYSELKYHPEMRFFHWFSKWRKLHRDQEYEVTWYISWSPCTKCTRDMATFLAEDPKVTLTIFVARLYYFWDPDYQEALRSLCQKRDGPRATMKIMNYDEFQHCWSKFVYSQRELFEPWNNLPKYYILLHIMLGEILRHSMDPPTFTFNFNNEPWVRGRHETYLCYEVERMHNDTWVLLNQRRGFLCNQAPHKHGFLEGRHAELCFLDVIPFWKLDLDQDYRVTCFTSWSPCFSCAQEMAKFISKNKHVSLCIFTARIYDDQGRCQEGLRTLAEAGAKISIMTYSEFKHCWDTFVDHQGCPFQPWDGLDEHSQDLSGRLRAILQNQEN
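Read-out is eYFP fluorescence (Ex 488/Em 500-530) from Vif-expressing HeLa A3G-eYFP cells; more signal means A3G escaped Vif-mediated degradation. Cells plated overnight, compound pinned in, incubated overnight at 37 deg C.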
Abeta yeast res: compounds reversing amyloid beta toxicity in yeast; Potency, µM (highest dose often 46.1 µM), hits mostly activators; hit rate 0.063% among 410,000; yeast expressing A-beta42, growth rescue, OD600, 48 h; response scale: 0% DMSO, 100% iron-clioquinol control; note: nearly all actives have a fitted effect of over 55% in size
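Yeast A-beta toxicity model in growth medium with pinned compounds, 48 h at 30 C; growth read as absorbance at 600 nm. Normalized to FeCl3/clioquinol equimolar mix (positive) and DMSO (negative).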
FUS yeast rescue: suppressors of FUS proteinopathy in yeast; S. cerevisiae FUS-expressing, growth rescue, OD600, 24 h; Potency, µM (titrated, usually from 76.6 µM), hits mostly activators; hit rate 0.24% among 390,000; AID 1347120; note: nearly all actives have a fitted effect of over 55% in size
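Quantitative HTS measuring growth restoration of FUS-toxic yeast. Galactose-induced cells (OD 0.005) were exposed 24hr at 30C to compounds at several concentrations, then absorbance at 600 nm was recorded.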
Large screens that a line does not name were inactive; ! = repeats disagree. The list is not random: actives were taken first. Their share in the collection is about 0.69%. Unless noted, calls come from the whole dose curve; as a rule, active = well fitted curve in the direction sought with a large enough effect; inconclusive = small, poorly fitted or top-dose-only effect, or another doubt; inactive = no such curve, though single readings can be large; an effect the other way counts as inactive or inconclusive.

COc1ccc(C(=O)NCC2Cc3c(F)ccc(-c4nc(C)cnc4C)c3O2)cc1F (stereo not given)	none (no result: Vif-APOBEC3F blk, Vif-A3G inh, Abeta yeast res, FUS yeast rescue)
COc1ccccc1NC(=O)c1oc2ccccc2c1NC(=O)c1cccc(OC)c1OC	Vif-A3G inh 5.6µM
CN(C)c1ccc(/C=C/c2ccc3c4ccccc4ccc3[n+]2-c2ccccc2)cc1	PINK1 modulator 8.91µM!
COc1ccc(C(=O)c2sc3nc(-c4ccc(C)cc4)cc(C(F)(F)F)c3c2N)cc1	Vif-APOBEC3F blk 1.3µM, Vif-A3G inh 8.9µM
COc1ccc(-c2cc(-c3cccs3)nc3sc(C#N)c(N)c23)cc1	Vif-APOBEC3F blk 11µM, Vif-A3G inh inconclusive (no result: FUS yeast rescue)
N#C/C(=C\c1ccc(N2CCCCC2)o1)C(=O)Nc1cccc(Br)c1	PINK1 modulator 6.31µM
Cc1nc(CC(=O)NCC2Cc3cc(F)cc(-c4ccc(F)c(C)c4)c3O2)cs1 (stereo not given)	none (no result: Vif-APOBEC3F blk, Vif-A3G inh, Abeta yeast res, FUS yeast rescue)
CCOc1ccc(C(=O)Nc2ccc(N3CCCC3)cc2)cc1	FUS yeast rescue 35.5µM (no result: Vif-APOBEC3F blk)
CN(C)c1ccc(/C=C/c2nccc3ccccc23)cc1	Vif-A3G inh 11.2µM (no result: Vif-APOBEC3F blk, Abeta yeast res, FUS yeast rescue)
CCCCCCCCN1C(=O)[C@@H](CC(=O)N2CCCC2)C[C@@]2(C(=O)OC)C1=C[C@H](C(C)C)O[C@@H]2C1CC1	FUS yeast rescue 13µM (no result: Vif-APOBEC3F blk, PINK1 modulator, Glioma ERSR ind, Vif-A3G inh, Abeta yeast res)
COc1ccc(NC(=O)c2sc3nc(-c4ccc(OC)cc4)cc(C(F)(F)F)c3c2N)cc1	Vif-APOBEC3F blk inconclusive, PINK1 modulator inconclusive, Vif-A3G inh inconclusive
C[N+]1(CC(=O)c2ccc(I)cc2)CCCc2ccccc21 (stereo not given)	none (no result: Vif-APOBEC3F blk, PINK1 modulator, Abeta yeast res, FUS yeast rescue)
CCNc1ccc(Br)cc(C(=O)/C=C/c2ccccc2Cl)c1=O	Vif-APOBEC3F blk inconclusive, Vif-A3G inh 10µM, FUS yeast rescue inconclusive
COc1ccc(C(=O)c2sc3nc(C)cc(-c4cccs4)c3c2N)cc1	Vif-APOBEC3F blk 22µM, Vif-A3G inh 13µM
CCCCCCCCN1C(=O)[C@@H](CC(=O)N2CCOCC2)C[C@@]2(C(=O)OC)C1=C[C@H](C(C)C)O[C@@H]2C1CC1	FUS yeast rescue 8.9µM (no result: Vif-APOBEC3F blk, PINK1 modulator, Glioma ERSR ind, Vif-A3G inh, Abeta yeast res)
CN(C)c1ccc(/C=C/c2ccncc2)cc1	Vif-APOBEC3F blk 28.2µM, Vif-A3G inh inconclusive
Fc1ccc(/C=C/c2nccc3ccccc23)cc1	none (no result: Vif-APOBEC3F blk, Abeta yeast res, FUS yeast rescue)
Cc1cnc(SCC2CCCO2)nc1C1CCCN(C(=O)c2ccc(S(N)(=O)=O)cc2)C1 (stereo not given)	none (no result: Vif-APOBEC3F blk, Vif-A3G inh, Abeta yeast res, FUS yeast rescue)
Cc1cccc(OCC(=O)Nc2ccc(N3CCCC3)cc2)c1C	FUS yeast rescue 25.1µM (no result: PINK1 modulator)
COc1ccc2c(c1)OC(C)CN(CCNC(=O)c1ccc(-n3cccn3)cc1)C2 (stereo not given)	none (no result: Vif-APOBEC3F blk, Vif-A3G inh, Abeta yeast res, FUS yeast rescue)
O=C(NCc1cccnc1)c1cnn(-c2nccc(-c3cccs3)n2)c1C1CC1	none (no result: Vif-APOBEC3F blk, Vif-A3G inh, Abeta yeast res, FUS yeast rescue)
CC(C)(C)c1ccc(Cn2cnc3c(cnn3C(C)(C)C)c2=O)cc1	none (no result: Vif-APOBEC3F blk, PINK1 modulator, Abeta yeast res, FUS yeast rescue)
C(=C\c1c[nH]c2ccccc12)/c1nccc2ccccc12	Vif-A3G inh 8.91µM (no result: Vif-APOBEC3F blk, Abeta yeast res, FUS yeast rescue)
CN(C)c1ccc(/C=C/c2cnnc3ccccc23)cc1	PINK1 modulator inconclusive, Vif-A3G inh 8.91µM (no result: Vif-APOBEC3F blk, Abeta yeast res, FUS yeast rescue)
COc1cc(NC(=O)c2ccccc2)c(C)cc1NC(=O)CSc1nnc(-c2ccccc2F)n1-c1ccc(C)cc1	FUS yeast rescue 10µM (no result: Vif-APOBEC3F blk, PINK1 modulator, Glioma ERSR ind, Vif-A3G inh, Abeta yeast res)
CN(C)c1ccc(/C=C\C=C/c2ccnc3ccccc23)cc1	PINK1 modulator 11.2µM (no result: Vif-APOBEC3F blk, Abeta yeast res, FUS yeast rescue)
Nc1nc(SCc2ccc(Cl)cc2Cl)nc2nc3c(cc12)CCCC3	Vif-APOBEC3F blk 22.4µM, PINK1 modulator inconclusive, Vif-A3G inh inconclusive (no result: FUS yeast rescue)
O=C(c1ccc2c(c1)OCO2)N1CCCC1	FUS yeast rescue 10µM
O=C(CSc1nnc(-c2ccccc2)n1-c1ccc(Cl)cc1)Nc1ccccc1-c1ccccc1	FUS yeast rescue 8.9µM (no result: Vif-APOBEC3F blk, PINK1 modulator, Glioma ERSR ind, Vif-A3G inh, Abeta yeast res)
COC(=O)[C@]12C[C@H](CC(=O)N3CCSCC3)C(=O)N(Cc3ccco3)C1=C[C@H](C(C)C)O[C@@H]2C1CC1	none (no result: Vif-APOBEC3F blk, PINK1 modulator, Glioma ERSR ind, Vif-A3G inh, Abeta yeast res)
Cc1nn(-c2ccccc2)c(C)c1CC(=O)NCC1Cc2cc(-c3cncnc3)ccc2O1 (stereo not given)	none (no result: Vif-APOBEC3F blk, Vif-A3G inh, Abeta yeast res, FUS yeast rescue)
CSc1ccccc1C(=O)NCc1nc(-c2cccc(NC(=O)c3ccoc3C)c2)oc1C	none (no result: Vif-APOBEC3F blk, Vif-A3G inh, Abeta yeast res, FUS yeast rescue)
COC(=O)[C@]12C[C@H](CC(=O)N3CCCCC3)C(=O)N(CCC3=CCCCC3)C1=C[C@H](C(C)C)O[C@@H]2C1CC1	none (no result: Vif-APOBEC3F blk, PINK1 modulator, Glioma ERSR ind, Vif-A3G inh, Abeta yeast res)
CCn1c(-c2cc(-c3ccc(OC(C)C)cc3)nc3ccccc23)n[nH]c1=S	FUS yeast rescue 35.5µM
CN(C)c1ccc(/C=C/c2ccc3ccccc3[n+]2C)cc1	PINK1 modulator inconclusive (no result: FUS yeast rescue)
CN1C(=O)/C(=C/c2ccccc2OCc2ccc(F)cc2)N(C)C1=S	Vif-APOBEC3F blk 3.55µM, PINK1 modulator inconclusive (no result: FUS yeast rescue)
CN1C(=O)/C(=C/c2ccccc2OCc2ccccc2)NC1=S	none
